Compound activity: PubChem, National Center for Advancing Translational Sciences (NCATS)
Sampled rows, rich in hits. Any-hit rate of the full collection: about 19%.
ASM inhibitor = Inhibitors of Secretory Acid Sphingomyelinase (S-ASM): qHTS. Sphingomyelin phosphodiesterase (Homo sapiens), P17405. placental ASM, HMU-PC fluorogenic substrate, 60 min. Potency, µM (doses to about 57.5 µM), inactives show at the highest dose activity change, negative = inhibition, actives largely listed as inhibitors. actives 0.006% (n = 340,000); also: potency is read from the fitted curve at half-maximal effect
Target sequence (P17405 47-631 limits assumed): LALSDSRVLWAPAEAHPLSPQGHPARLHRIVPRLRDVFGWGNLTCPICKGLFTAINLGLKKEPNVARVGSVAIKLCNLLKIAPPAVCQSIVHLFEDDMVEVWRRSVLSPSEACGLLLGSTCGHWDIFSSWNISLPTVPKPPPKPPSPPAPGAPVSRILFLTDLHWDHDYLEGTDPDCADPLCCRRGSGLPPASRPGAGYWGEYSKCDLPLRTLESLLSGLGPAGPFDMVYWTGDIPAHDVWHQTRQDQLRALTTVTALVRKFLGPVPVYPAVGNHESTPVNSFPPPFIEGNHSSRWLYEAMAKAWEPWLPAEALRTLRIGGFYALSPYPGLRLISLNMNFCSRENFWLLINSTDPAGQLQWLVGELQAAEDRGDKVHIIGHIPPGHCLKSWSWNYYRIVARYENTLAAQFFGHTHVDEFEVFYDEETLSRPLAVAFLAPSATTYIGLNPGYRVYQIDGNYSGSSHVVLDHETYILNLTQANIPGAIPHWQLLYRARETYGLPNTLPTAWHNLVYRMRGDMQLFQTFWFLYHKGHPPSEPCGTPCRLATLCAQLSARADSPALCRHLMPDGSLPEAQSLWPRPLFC
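Steps: dispense placental human ASM, pin compound, wait 10 min at room temperature, add HMU-PC0 substrate at 9 uM final, incubate 60 min at 37 °C, add stop solution raising pH to 10, read fluorescence.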
HepG2 viability = qHTS for Inhibitors of TGF-b: Cytotox Counterscreen; AID 588856, 2011; actives 0.76% (n = 410,000); HepG2 CAGA-GFP viability, ATP luminescence, 18 h; Potency, µM (series often up to 46.1 µM), for inactives: at the highest dose activity change, negative = cytotoxicity, usual class: cytotoxic; also: potency is read from the fitted curve at half-maximal effect
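CellTiter-Glo luminescence gave cytotoxicity after 18 hours at 37 degrees C. The cells were HepG2 CAGA-GFP in 1% FBS DMEM, stimulated with 500 pg/mL TGF-beta after compound addition. %Activity was normalised to no-cell wells (complete cell-killing) and DMSO (no toxicity), and curves were fitted and classified.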
DT40 TDP1 no CPT = qHTS for Inhibitors of human tyrosyl-DNA phosphodiesterase 1 (TDP1): qHTS in cells in absence of CPT; DT40 Tdp1-/- hTDP1 cells, no CPT, ATP luminescence, 48 h; Potency, µM (top dose mostly 46.2 µM), without a hit: at the highest dose activity change, negative = growth inhibition, most hits filed as inhibitors; actives 15% (n = 420,000); also: potency is read from the fitted curve at half-maximal effect; % is scaled to controls: 0 for no effect and ±100 for the full control effect; nearly all actives have a fitted effect of over 55% in size
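Growth of hTDP1-complemented DT40 Tdp1-knockout cells is measured by ATP luminescence after at least 48 hr compound exposure at 37 °C, with DMSO substituting for the 20 nM CPT used in the parallel screen.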
TDP1 cell CPT = qHTS for Inhibitors of human tyrosyl-DNA phosphodiesterase 1 (TDP1): qHTS in cells in presence of CPT | chicken DT40 Tdp1-/-;hTDP1 cells + 20 nM CPT, ATP luminescence, 48 h | Potency, µM (titrated, usually from 46.2 µM), for the others: at the top dose activity change, negative = growth inhibition, hits mostly inhibitors | actives 12% (n = 420,000) | AID 686979, 2013; also: potency is read from the fitted curve at half-maximal effect; % is scaled to controls: 0 for no effect and ±100 for the full control effect; nearly all actives have a fitted effect of over 55% in size
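Cell growth measured by CellTiter-Glo luminescence after a minimum 48 h, 37 C compound exposure with 20 nM CPT in Tdp1-knockout DT40 cells stably expressing hTDP1, seeded 400/well; qHTS titration format.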
TGFb inhibitor = qHTS for Inhibitors of TGF-b; HepG2 CAGA-GFP TGF-b/SMAD3 reporter, GFP fluorescence, 18 h; TGF-beta stimulated, 500 pg/mL final; AID 588855, 2011; actives 1.2% (n = 410,000); Potency, µM (top dose mostly 46.1 µM), inactives show top-dose activity, negative = inhibition, most hits filed as inhibitors; also: potency is read from the fitted curve at half-maximal effect; % is scaled to controls: 0 for no effect and ±100 for the full control effect; nearly all actives have a fitted effect of over 65% in size
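GFP signal (ex488/em500-530) from TGF-beta-stimulated HEPG2 CAGA-GFP cells, 500 pg/mL final, 18 h at 37 degrees C in DMEM plus 1% FBS, normalized to unstimulated and DMSO-stimulated controls.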
IL1B secr inh = qHTS for Inhibitors of Inflammasome Signaling: IL-1-beta AlphaLISA Primary Screen; THP-1 LPS/ATP IL-1B secretion, AlphaLISA, 16 h; active compounds read low; AID 743279, 2014; actives 4.7% (n = 360,000); activity change, % at 57.5 µM; in the data active = activity change below about -50%; inconclusive = mostly about -30% to -49%; also: % is scaled to controls: 0 for no effect and ±100 for the full control effect
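THP-1 cells pretreated 1 hr with compounds (up to 57.5 uM final), then stimulated with LPS (250 ng/mL final) plus ATP (1.25 mM final); secreted IL-1B measured by AlphaLISA after 16 hr, decreased signal indicating inhibition.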
Numbers without * were called inactive. Unless noted, calls follow the shape of the dose curve; as a rule, active = well fitted curve in the direction sought with a large enough effect; inconclusive = small, poorly fitted or top-dose-only effect, or another doubt; inactive = no such curve, though single readings can be large; an effect the other way counts as inactive or inconclusive.

How did Cc1cccnc1Sc1c([N+](=O)[O-])ncn1C do in these assays?
ASM inhibitor: 0%; HepG2 viability: -3%; DT40 TDP1 no CPT: 2%; TDP1 cell CPT: -10%; TGFb inhibitor: -17%; IL1B secr inh: -11

How did Cc1ccc(S(=O)(=O)NCC(c2ccc(N(C)C)cc2)N2CCc3ccccc32)cc1C (stereo unspecified) do in these assays?
HepG2 viability: -4%; DT40 TDP1 no CPT: 23µM*; TDP1 cell CPT: inconclusive; TGFb inhibitor: -13%

What do the screens show for `O=c1[nH]c2cc3c(cc2cc1CN(Cc1nnnn1C1CCCC1)C1CCCC1)OCCO3`?
ASM inhibitor: 27%; HepG2 viability: -12%; DT40 TDP1 no CPT: 26µM*; TDP1 cell CPT: 16µM*; TGFb inhibitor: -19%; IL1B secr inh: -7

What do the screens show for `CC(=O)N1CCc2cc(S(=O)(=O)Nc3ccc(C)cc3C)ccc21`?
ASM inhibitor: 2%; HepG2 viability: -10%; DT40 TDP1 no CPT: -24%; TDP1 cell CPT: inconclusive; TGFb inhibitor: -3%; IL1B secr inh: 0

How did O=C(Nc1nc(-c2ccccn2)cs1)C1COc2ccccc2O1 (stereo unspecified) do in these assays?
ASM inhibitor: -12%; HepG2 viability: -14%; DT40 TDP1 no CPT: 5.2µM*; TDP1 cell CPT: 3.3µM*; TGFb inhibitor: -31%; IL1B secr inh: 94

What do the screens show for `CCN(CC)CCNC(=S)Nc1ccc2nc(N3CCN(CC)CC3)cc(C)c2c1`?
ASM inhibitor: 143%; HepG2 viability: -26%; DT40 TDP1 no CPT: inconclusive; TDP1 cell CPT: inconclusive; TGFb inhibitor: 0%; IL1B secr inh: -59*

How did O=C(Nc1ccc(OCc2cc(=O)n3ccsc3n2)cc1)c1ccc(F)cc1 do in these assays?
HepG2 viability: 2%; DT40 TDP1 no CPT: 4%; TDP1 cell CPT: 3%; TGFb inhibitor: 9%

What do the screens show for `CCOc1cc(NC(=O)c2ccccc2C)c(OCC)cc1NC(=O)C1=Cc2ccccc2OC1`?
ASM inhibitor: -3%; HepG2 viability: 13%; DT40 TDP1 no CPT: 5.8µM*; TDP1 cell CPT: 7.3µM*; TGFb inhibitor: 18%; IL1B secr inh: 0

Results for Cn1nc2c3ccccc3n(Cc3ccc(F)cc3)c2nc1=S ?
ASM inhibitor: 0%; HepG2 viability: 2%; DT40 TDP1 no CPT: inconclusive; TDP1 cell CPT: -29%; TGFb inhibitor: 3%; IL1B secr inh: 14

Results for O=C1C(=O)N(CCCn2ccnc2)C(c2ccc([N+](=O)[O-])cc2)/C1=C(\O)c1ccc2c(c1)OCCO2 (stereo unspecified) ?
ASM inhibitor: -5%; HepG2 viability: -6%; DT40 TDP1 no CPT: -26%; TDP1 cell CPT: -3%; TGFb inhibitor: -25%; IL1B secr inh: -13

Results for CCN(C[C@H]1N[C@@](C)(C(=O)OC)[C@H]2C(=O)N(Cc3ccccc3)C(=O)[C@@H]12)C(=O)c1ccc(C(C)(C)C)cc1 ?
ASM inhibitor: 1%; HepG2 viability: -10%; DT40 TDP1 no CPT: 16µM*; TDP1 cell CPT: inconclusive; TGFb inhibitor: -13%; IL1B secr inh: -10

What do the screens show for `COC(=O)c1ccc(Cl)cc1NC(=O)N(Cc1ccc(C)o1)C1CCN(C(C)=O)CC1`?
HepG2 viability: -21%; DT40 TDP1 no CPT: 15µM*; TDP1 cell CPT: inconclusive; TGFb inhibitor: 0%

What do the screens show for `O=C1CN(c2ccc(Cl)cc2)C2(CCCCC2)S1`?
ASM inhibitor: 4%; HepG2 viability: 5%; DT40 TDP1 no CPT: inconclusive; TDP1 cell CPT: 29µM*; TGFb inhibitor: -3%; IL1B secr inh: 3

What do the screens show for `O=C(CN1CCCc2ccccc21)N/N=C/c1ccc(F)cc1F`?
ASM inhibitor: -3%; HepG2 viability: -3%; DT40 TDP1 no CPT: 15µM*; TDP1 cell CPT: 21µM*; TGFb inhibitor: -5%; IL1B secr inh: -2

What do the screens show for `Cc1ccc(Cl)cc1NC(=O)c1oc2ccc(S(=O)(=O)N3CCC4(CC3)OCCO4)cc2c1C`?
HepG2 viability: 1%; DT40 TDP1 no CPT: -15%; TDP1 cell CPT: -24%; TGFb inhibitor: -9%

What do the screens show for `Cc1cc(C(=O)N2CCN(c3ccccc3)CC2)no1`?
ASM inhibitor: -1%; HepG2 viability: -13%; DT40 TDP1 no CPT: 1%; TDP1 cell CPT: 1%; TGFb inhibitor: 15%; IL1B secr inh: -20

Results for Oc1c(C(c2cccc(Cl)c2)N2CCOCC2)sc2nc(-c3ccco3)nn12 (stereo unspecified) ?
HepG2 viability: -21%; DT40 TDP1 no CPT: -16%; TDP1 cell CPT: -5%; TGFb inhibitor: -28%

What do the screens show for `COc1ccccc1N(C)S(=O)(=O)c1ccc(C(=O)Nc2ncc(C)s2)cc1`?
ASM inhibitor: -1%; HepG2 viability: 1%; DT40 TDP1 no CPT: inconclusive; TDP1 cell CPT: inconclusive; TGFb inhibitor: -17%; IL1B secr inh: -8

Results for CSc1cccc(CN2CCC(Oc3cccc(C(=O)N4CCCC4)c3)CC2)c1 ?
ASM inhibitor: 0%; HepG2 viability: -23%; DT40 TDP1 no CPT: inconclusive; TDP1 cell CPT: inconclusive; TGFb inhibitor: -16%; IL1B secr inh: inconclusive

What do the screens show for `CC(C)(C)c1ccc(C(=O)N/C(=C\c2cccs2)C(=O)N2CCOCC2)cc1`?
ASM inhibitor: -1%; HepG2 viability: -1%; DT40 TDP1 no CPT: 21µM*; TDP1 cell CPT: -29%; TGFb inhibitor: 14%; IL1B secr inh: 6

Results for Cc1cccc(NC(=O)c2nc[nH]c2C(=O)Nc2ccccc2F)c1 ?
HepG2 viability: 6%; DT40 TDP1 no CPT: inconclusive; TDP1 cell CPT: inconclusive; TGFb inhibitor: 18%; IL1B secr inh: 9

Results for O=C(CCC1N=C2c3ccccc3N=C(SCc3ccc(F)cc3)N2C1=O)NCc1ccc(F)cc1 (stereo unspecified) ?
HepG2 viability: -31%; DT40 TDP1 no CPT: inconclusive; TDP1 cell CPT: inconclusive; TGFb inhibitor: -26%
